The text below walks through data of the supplement of paper PMC13094657.

± gives the standard deviation of the averaged measurements.

The assay deals with MDA-MB-231. Nature of the assay: kynurenine production, fold change vs DMSO IFNg/TNF control; higher = more kynurenine produced (less inhibition). Particulars: pre-treatment time: 18 h then 24 h IFNg/TNF. The gist of the method:
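MDA-MB-231 cells were seeded in 96-well plates at 7 × 10^4/well and, 24 h later, pre-treated for 18 h with each natural product in 0.1% DMSO. They were then stimulated for 24 h at 37°C with IFNγ (1 U/ml) and TNF (6.25 ng/ml). Supernatants were treated with trichloroacetic acid and p-dimethylaminobenzaldehyde and read at 492 nm against 0–100 μM standards. Kynurenine production is expressed as fold change over cytokine-stimulated vehicle wells on the same plate and, in the first screening round, averaged across duplicate plates.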
For the compound `COC(=O)C1=C2CCOC3=C2C2=C1C(=O)[C@@H]1C[C@H]4N(C[C@@H](CC3)[C@@]24C)C[C@H]1C` [Daphnicyclidin D] (compound dose: 10 uM), the kynurenine production came out at 0.831 ± 0.18.

On to `CC1OC(OC2C(CO)OC(OCC3OC(OC(=O)C45CCC(C)(C)CC4C4=CCC6C7(C)CCC(OC8OCC(O)C(O)C8O)C(C)(CO)C7CCC6(C)C4(C)CC5)C(O)C(O)C3O)C(O)C2O)C(O)C(O)C1O` (configuration not stated) [Hederacoside D] (compound dose: 10 uM), for which the kynurenine production was 0.851 ± 0.16.

Regarding `Cc1cc(O)cc(O[C@@H]2O[C@H](CO)[C@@H](O)[C@H](O)[C@H]2O)c1` [Orcinol glucoside] (compound dose: 10 uM), the kynurenine production came out at 0.821 ± 0.095.

On to `C=C1C(OC(C)=O)C(OC(C)=O)C(OC(=O)c2cccnc2)C(C)(C)C=CC(C)C(OC(C)=O)C2(O)CC(C)(OC(C)=O)C(OC(=O)c3ccccc3)C2C1OC(C)=O` (configuration not stated) [Pepluanin A] (compound dose: 10 uM), for which the kynurenine production was 0.806 ± 0.06.

Regarding `COc1cc2cc3c4c(cc5c(c4c2cc1OC)OCO5)CCN3C` [Dehydrodicentrine] (compound dose: 10 uM), the kynurenine production amounted to 0.807 ± 0.12.

In the case of `O=c1c(O)c(-c2ccc(O)c(O)c2)oc2cc(O)cc(O)c12` [Quercetin] (compound dose: 10 uM), the kynurenine production was 0.738 ± 0.2.

For `CC12CCC(C1)C(C)(C)C2=O` (single isomer, unassigned; (-)) [(-)-Fenchone] (compound dose: 10 uM), the kynurenine production stood at 0.955 ± 0.13.

As for `O=c1c(O)c(-c2ccc(O)cc2)oc2cc(O)cc(O)c12` [Kaempferol] (compound dose: 10 uM), the kynurenine production was found to be 0.672 ± 0.023.

For `CC1(C)CC[C@]2(C(=O)O)CC[C@]3(C)C(=CC[C@@H]4[C@@]5(C)CC[C@H](O[C@@H]6O[C@H](C(=O)O)[C@@H](O)[C@H](O)[C@H]6O)C(C)(C)[C@@H]5CC[C@]43C)[C@@H]2C1` [Calenduloside E] (compound dose: 10 uM), the kynurenine production came out at 0.962 ± 0.087.

For the compound `C/C=C(\C)C(=O)O[C@H]1[C@H](O)[C@]2(COC(C)=O)[C@H](O)C[C@]3(C)C(=CC[C@@H]4[C@@]5(C)CC[C@H](O[C@@H]6O[C@H](C(=O)O)[C@@H](O[C@@H]7O[C@H](CO)[C@@H](O)[C@H](O)[C@H]7O)[C@H](O)[C@H]6O[C@@H]6O[C@H](CO)[C@@H](O)[C@H](O)[C@H]6O)[C@](C)(CO)[C@@H]5CC[C@]43C)[C@@H]2CC1(C)C` [Isoescin IA] (compound dose: 10 uM), the kynurenine production was 0.779 ± 0.12.

On to `CC(C)C1=CC(=O)C(C)(C2C(O)CC3(C)C4CC=C5C(CCC(OC6OC(CO)C(O)C(O)C6OC6OC(C)C(O)C(O)C6O)C5(C)C)C4(C)C(=O)CC23C)O1` (configuration not stated) [Picfeltarraenin IB] (compound dose: 10 uM), for which the kynurenine production turned out to be 0.771 ± 0.23.

As to `C=C(C)[C@@H]1CC=C(CO)CC1` [(S)-(-)-Perillyl alcohol] (compound dose: 10 uM), the kynurenine production stood at 1.19 ± 0.25.

Turning to `C=C(C)C(=O)O[C@H]1CC2=C[C@@H](C/C(C)=C/[C@H]3OC(=O)C(=C)[C@H]13)OC2=O` [Deoxyelephantopin] (compound dose: 10 uM), the kynurenine production turned out to be 0.117 ± 0.06.

On to `C[C@H]1O[C@@H](O[C@H]2CC[C@@]3(C)[C@@H](CC[C@]4(C)[C@@H]3C=C[C@]35OC[C@@]6(CCC(C)(C)C[C@H]63)[C@@H](O)C[C@]54C)[C@]2(C)CO)[C@H](O)[C@@H](O[C@@H]2O[C@H](CO)[C@@H](O)[C@H](O)[C@H]2O)[C@H]1O` [Saikosaponin A] (compound dose: 10 uM), for which the kynurenine production was determined as 0.824 ± 0.1.

With `CC[C@@H](C(=O)[C@@H](C)[C@@H](O)[C@H](C)CCc1ccc(C)c(O)c1C(=O)O)[C@H]1O[C@](CC)([C@H]2CC[C@](O)(CC)[C@H](C)O2)C[C@@H]1C` [Lasalocid (sodium)] (compound dose: 10 uM), the kynurenine production was found to be 0.37 ± 0.0038.

For the compound `C=C1[C@H](OC(C)=O)[C@@H](O)[C@@H](OC(=O)c2cccnc2)C(C)(C)/C=C/[C@H](C)[C@H](OC(C)=O)[C@@]2(O)C[C@@](C)(OC(C)=O)[C@H](OC(=O)c3ccccc3)[C@@H]2[C@H]1OC(C)=O` [Jatrophane 5] (compound dose: 10 uM), the kynurenine production is 0.90473 ± 0.00055.

For `C=C[C@H]1[C@H](O[C@@H]2O[C@H](CO)[C@@H](O)[C@H](O)[C@H]2O)OC=C2C(=O)OCC[C@]21O` [Swertiamarin] (compound dose: 10 uM), the kynurenine production was 0.912 ± 0.14.

With `Cc1coc2c1C(=O)C(=O)c1c-2ccc2c(C)cccc12` [Tanshinone I] (compound dose: 2 uM), the kynurenine production was found to be 0.643 ± 0.14.

Regarding `CC(=O)OCC1=CO[C@@H](OC(=O)CC(C)C)[C@H]2C1=C[C@H](OC(=O)CC(C)C)[C@]21CO1` [Valepotriate] (compound dose: 10 uM), the kynurenine production was 0.321 ± 0.04.

On to `CC(C)=CCC[C@](C)(O[C@@H]1O[C@H](CO[C@@H]2O[C@H](CO)[C@@H](O)[C@H](O)[C@H]2O)[C@@H](O)[C@H](O)[C@H]1O)[C@H]1CC[C@]2(C)[C@@H]1[C@H](O)C[C@@H]1[C@@]3(C)CC[C@H](O[C@@H]4O[C@H](CO)[C@@H](O)[C@H](O)[C@H]4O[C@@H]4O[C@H](CO)[C@@H](O)[C@H](O)[C@H]4O[C@@H]4OC[C@@H](O)[C@H](O)[C@H]4O)C(C)(C)[C@@H]3CC[C@]12C` [Notoginsenoside Fa] (compound dose: 10 uM), for which the kynurenine production was found to be 1.06 ± 0.13.

As for `C=C(C)[C@@H]1CC[C@]2(C(=O)O)CC[C@]3(C)[C@H](CC[C@@H]4[C@@]5(C)CCC(=O)C(C)(C)[C@@H]5CC[C@]43C)[C@@H]12` [Betulonic acid] (compound dose: 10 uM), the kynurenine production worked out at 0.785 ± 0.074.

In the case of `C[C@@H]1CC[C@]2(C(=O)O)CC[C@]3(C)C(=CCC4[C@@]5(C)CC[C@H](O[C@@H]6OC[C@H](O)[C@H](O)[C@H]6O)C(C)(C)C5CC[C@]43C)[C@@H]2[C@]1(C)O` (some centres not stated) [Ziyuglycoside II] (compound dose: 10 uM), the kynurenine production amounted to 0.646 ± 0.0077.
